Reference: PubChem BioAssay AID1789 (The Scripps Research Institute Molecular Screening Center, 2009)
Screen size: about 290,000 compounds; about 2,700 (0.93%) were called active. What follows is part of a selection rich in actives, with near analogues and random picks from the rest. Unmarked numbers belong to inactive results.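 How the source made its calls: active means inhibition above the screen-wide mean plus 3 SD, computed separately per campaign (cut at about 16% in these data); inactive means the rest.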

Tested on: Heat shock protein HSP 90 (rabbit reticulocyte lysate; luciferase refolding)
Experiment: HSP90 inhibitors, primary screen, cell lysate, luminescence (AID 1789);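 further: 0% = DMSO wells and 100% = 60 µM geldanamycin wells; inhibitors lower the luminescence because luciferase stays unfolded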
Conditions: 3 h, at 5.6 µM, hits give high values

SMILES	inhibition
CCS(=O)(=O)c1cc([N+](=O)[O-])c(Sc2ccccc2N)s1	20.8% (active)
Cn1ncc2c(NNC(=O)Cc3cccc4ccccc34)ncnc21	5.78%
CN(CC1CCCN(CCc2cccc(C(F)(F)F)c2)C1)C(=O)c1ccc2nc[nH]c2c1 (centres undefined)	-5.74%
COc1cc(OC)c(C(=S)N2CCCC2)cc1OC	-0.17%
COCCC(=O)N1CCC(Oc2ccc(C(=O)NCc3ccon3)cc2)CC1	-1.71%
COc1ccccc1CNS(=O)(=O)c1c(C)[nH]c(C)c1C(=O)N1CCCCC1	-3%
Cc1cc(C)nc(N2CCC(C(=O)Nc3ccc4c(c3)OCCO4)CC2)n1	0.65%
CC1(c2cccc([N+](=O)[O-])c2)CC(C)(C)N(C(=O)c2ccccc2)c2ccccc21 (centres undefined)	2.72%
CCOC(=O)N1CCN(C(=O)COCc2cc(-c3ccc4c(c3)OCO4)on2)CC1	-2.54%
O=C(COC(=O)/C=C/c1cccs1)NC1CCCCC1	1.87%
Cc1ccc(SCC(=O)NNC(=O)c2ccc(S(C)(=O)=O)cc2)cc1	2.29%
COc1ccc(/C=N/Nc2ccccc2C(=O)O)cc1	24.7% (active)
O=C(Nc1ccccc1Cl)NC1(C(=O)N2CCOCC2)CCCCC1	0.58%
O=C(Oc1cccc(O)c1)C1CCCCC1	2.03%
C=C(C)CNC(=O)c1ccc(OC2CCN(C(=O)COC)CC2)cc1	2.35%
Cc1cc(C)cc(C(=O)OCC(=O)NCCNC(=O)COC(=O)c2cc(C)cc(C)c2)c1	-1.1%
O=[N+]([O-])c1ccc(N=Cc2c(O)ccc3ccccc23)cc1	2.1%
CCn1c(=O)c(=O)[nH]c2c(=O)oc3ccc(S(=O)(=O)Nc4ccc(OC)cc4)cc3c21	1.48%
COc1ccc(-c2cn(-c3ccc(OC)cc3)c(=S)[nH]2)cc1	0.9%
S=c1[nH]c(-c2cccs2)cn1-c1ccccc1	8.66%
Cc1cc(C(=O)Cn2cnc3cc([N+](=O)[O-])ccc3c2=O)c(C)n1CC1CCCO1 (centres undefined)	-6.94%
O=c1c([N+](=O)[O-])cc(C(F)(F)F)cn1Cc1cccc(Cl)c1	0.02%

SMILES	inhibition
Fc1ccccc1/C=C1\CCCC2=C1Nc1ncnn1C2c1ccccc1F (centres undefined)	5.24%
CCCCN(C)CCNC(=O)C1CCCN(S(=O)(=O)c2cccc3nsnc23)C1 (centres undefined)	-6.58%
COc1ccc(CNC(=O)c2ccc3oc(C(C)C)nc3c2)cc1	-4.27%
COc1ccc(C(=O)n2nc(C)c(Br)c2C)cc1OC	4.92%
CN(CCO)c1ccc(/C=N/Nc2nncc3ccccc23)cc1	58.9% (active)
Cc1ccc2nc(/C(C#N)=C\c3ccc(OC(=O)c4cccs4)cc3)[nH]c2c1	30.5% (active)
COc1ccc(NC(=O)CSc2nc(C)cs2)cc1	-1.43%
Cc1ccc(SCCC(=O)OCC(=O)Nc2ncc(Cl)cc2Cl)cc1	3.89%
O=C(Nc1ccccc1C(=O)O)c1ccc(N2C(=O)C3CC=CCC3C2=O)cc1 (centres undefined)	19.6% (active)
CCCCNC(=O)Nc1c(C)cc(SC#N)cc1C	36.7% (active)
CC(=O)Oc1ccc2c(c1)C(=O)c1ccccc1C2=O	4.58%
NC(=O)Cc1ccc2c(c1)[nH]c1ccccc12	5.37%
Cc1cc(C(=O)CCl)c(C)n1CC1COc2ccccc2O1 (centres undefined)	4.06%
CCCc1ccc(OCCNC(=O)c2ccco2)cc1	-5.63%
CCN(CC)CCn1c(N)c(S(=O)(=O)c2ccccc2)c2nc3ccccc3nc21	22.7% (active)
Clc1cccc(N=C2NN=C(c3ccc4c(c3)OCCO4)CS2)c1	38.8% (active)
O=C(/C=C\NCC(=O)c1ccccc1)c1ccccc1	2.9%
CC(=O)Nc1nc(C)c(-c2csc(Nc3ccc(S(N)(=O)=O)cc3)n2)s1	-0.54%
CN(Cc1ccccc1)C(=O)C(=O)c1cn(CC(=O)N2CCCC2)c2ccccc12	-3.8%
Cc1cc(C)nc(S/C=C/C(=O)c2ccccc2)n1	34.3% (active)
COC(=O)C1(C)CC1(c1ccccc1)c1ccccc1 (centres undefined)	1.72%
CC1CCN(CC(O)COc2ccc(C(=O)c3ccccc3)cc2)CC1 (centres undefined)	-4.35%

SMILES	inhibition
CCOc1ccc(S(=O)(=O)N2CCCC(C(=O)N3CCC(C(N)=O)CC3)C2)cc1Cl (centres undefined)	-3.03%
COc1cccc(CNS(=O)(=O)c2ccc3c(c2)CC(C)N3C(C)=O)c1 (centres undefined)	-0.03%
Cc1ccc(S(=O)(=O)c2c(N)n(C)c3nc4ccccc4nc23)cc1	-1.87%
CC(=O)c1ccc(S(=O)(=O)N(C)CCCC(=O)N(C)Cc2ccccc2F)cc1	0.72%
CCn1ccnc1CN(C)C(=O)c1ccc2nc(Cc3ccc(OC)cc3)oc2c1	-0.73%
CC(C)c1ccc(NC(=O)C2CCCN(S(=O)(=O)c3cccnc3)C2)cc1 (centres undefined)	-1.95%
O=C(CC(n1cncn1)C(Cl)(Cl)Cl)c1ccc([N+](=O)[O-])cc1 (centres undefined)	-0.82%
CCCOc1ccc(C(=O)NCCc2ccccc2)cc1	20.7% (active)
COCC1CCN(C(=O)CCc2nnc(C3(c4ccc(Cl)cc4)CCC3)o2)C1 (centres undefined)	-3.96%
Cc1ccc(C(=O)Nc2ccc(C)c(S(=O)(=O)N(C)C)c2)s1	0.01%
Cc1cccc(N(C)C(=O)CN2C(=O)COc3ccc(S(=O)(=O)N4CCCCCC4)cc32)c1	2.46%
O=C(Nc1nc2ccccc2s1)c1ccc2c(c1)OCO2	21.8% (active)
Cc1cccc(C)c1Nc1nnc(SCC(=O)Nc2sccc2C#N)s1	3.59%
COCC(=O)Nc1c(C(=O)N2CCCC2)oc2ccccc12	-3.81%
Cc1nnc(SCC(=O)N2c3ccccc3C(C)(c3ccc(Cl)cc3)CC2(C)C)s1 (centres undefined)	58.2% (active)
CSc1ccccc1NC(=O)c1cc(Cl)sc1Cl	2.29%
O=S(=O)(NC1CCCCC1N1CCN(c2ccccc2F)CC1)c1ccccc1 (centres undefined)	2.71%
CCC(=O)Nc1nc(C)c(C(=O)Nc2cccc(Cl)c2)s1	-0.01%
Cc1ccc(-c2cc(N)on2)cc1	3.55%
Cc1cc(NC(=O)c2ccccc2C)no1	1.41%
